Compounds without any hit were thinned out: in the full panel of roughly 83,000, 20% have a hit.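 For each line, cells grew in 96-well plates with the test compound present at a single concentration for 48 hours.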 Unmarked numbers belong to inactive results. Activity calls are given as the source filed them. How the source made its calls: active means growth percent below 10; inactive means the rest.
Key:
Experiment in all cases: NCI-60 one-dose screen, 48 h (100 = growth as untreated, 0 = no growth, -100 = all killed)
Conditions in all cases: 10 µM unless noted
SK-MEL-2 melanoma = system: SK-MEL-2 melanoma
EKVX NSCLC = system: EKVX NSCLC
SN12C renal = system: SN12C renal
UO-31 renal = system: UO-31 renal
TK-10 renal = system: TK-10 renal
ACHN renal = system: ACHN renal
CAKI-1 renal = system: CAKI-1 renal
A498 renal = system: A498 renal
CCRF-CEM leukemia = system: CCRF-CEM leukemia
MOLT-4 leukemia = system: MOLT-4 leukemia

SMILES	growth (SK-MEL-2 melanoma)	growth (EKVX NSCLC)	growth (SN12C renal)	growth (UO-31 renal)	growth (TK-10 renal)	growth (ACHN renal)	growth (CAKI-1 renal)	growth (A498 renal)	growth (CCRF-CEM leukemia)	growth (MOLT-4 leukemia)
Cc1c2cc[nH]c(=O)c2c(C)c2c1[nH]c1ccc(OC(=O)c3ccccc3)cc12	23.7%	19.7%	32.3%	12.9%	34%	-9.28% (active)	29.1%	61.2%	29.4%	6.99% (active)
CCCCNC1=C(OCC)C(=O)c2ccccc2C1=O	104%	104%	97.2%	91.5%	145%	105%	110%	37.4%	100%	108%
COc1ccc2nc3ccccc3c(NCc3ccccc3)c2c1	47.9%	26.9%	22.4%	13.8%	38.7%	12.8%	25.8%	-14.3% (active)	33.4%	8.01% (active)
COC(=O)c1nc(-c2ccccc2)oc1S(=O)(=O)N1CCC(C(N)=O)CC1	91.2%	69.7%	83.6%	55.3%	23.2%	39.6%	49.5%	87.4%	-3.72% (active)	1.95% (active)
CC1(C)OC(=O)C(=Cc2cccc(Br)c2)C(=O)O1	103%	100%	101%	92.9%	101%	117%	100%	94.2%	93.2%	89.9%
COc1cc(C2=NN(C(C)=O)C(c3ccc(N(C)C)cc3)C2)cc(OC)c1OC (stereo not given)	90%	94.7%	86.4%	79.6%	109%	91.8%	15.3%	76%	14.6%	80.8%
Nc1ncnc2c1c(-c1ccc(Oc3ccccc3)cc1)nn2CC1SSCC1O (stereo not given)	56.8%	4.11% (active)	49.1%	-3.62% (active)	8.91% (active)	25.9%	42.5%	27.8%	9.92% (active)	-33.3% (active)
CCCCCCC(=O)Nc1ncc(Cc2ccc(C)cc2)s1	63.4%	53.4%	49.4%	44.8%	65.8%	46.3%	35.2%	19.5%	21.3%	35.2%
COc1ccc(NC(=O)c2sc3nc4c(cc3c2N)CCCC4)cc1	34.9%	44.3%	60.8%	48%	38.8%	49.3%	38.5%	5.75% (active)	9.46% (active)	21.5%
COC(=O)/C=C1/SC(=Nc2cccc(Cl)c2)N(CCc2c[nH]c3ccc(O)cc23)C1=O	-15.8% (active)	45.7%	10%	17.7%	89.2%	15.9%	37.4%	79.9%	0.545% (active)	-8.3% (active)
CCOC(=O)c1c(NC(=O)CSc2n[nH]c3nc4ccccc4n23)sc(CC)c1C	80.6%	91.9%	100%	73.4%	130%	96.8%	108%	106%	121%	79.6%
c1ccc2cc(Cn3c[n+](Cc4ccc5ccccc5c4)c4ccccc43)ccc2c1	-61.7% (active)	13.9%	5.14% (active)	53.6%	-72% (active)	46.2%	84.7%	-2.59% (active)	-13.1% (active)	-27.1% (active)
CCOC(=O)c1c(NC(=O)c2ccc(OC)cc2)sc2c(CN(C)C)c(O)ccc12	105%	95.9%	77.5%	88.8%	94.4%	6.26% (active)	72.3%	68.9%	56.6%	61.2%
COC(=O)c1c2c(n3ccc(C)cc13)C(=O)c1ccccc1C2=O	71.6%	76.3%	75.9%	41%	85.8%	56.3%	59.2%	78.3%	46.8%	51.4%
CC(C)(C)C(=O)/C=C/c1ccc([N+](=O)[O-])cc1	89.2%	89.3%	92.1%	76.5%	91.4%	57.3%	96.1%	91%	44.3%	75.4%
COc1ccc(C2=CN3CC=CCC3CC2=O)cc1 (stereo not given)	92.1%	104%	97%	95.6%	103%	115%	99.7%	93.7%	108%	95%
C/C(=C(\c1ccc(OCCN2CCCCCC2)cc1)c1ccc(OC(=O)Cc2ccccc2)cc1)c1ccc(Cl)cc1	52.9%	56.4%	28.9%	44.1%	68.6%	62.3%	48.7%	79%	6.31% (active)	-6.79% (active)
C(/C=C/c1ccccc1)=Nc1ccc(CCc2ccc(N=C/C=C/c3ccccc3)cc2)cc1	41.5%	121%	92.7%	86.4%	93.8%	6.67% (active)	41.7%	109%	95.3%	78.2%
CCOC(=O)C(=Cc1cccc(C#N)c1)C(=O)OCC	59.9%	82.3%	79.8%	54.3%	35.9%	23.7%	79.9%	122%	28.5%	50%
COc1ccc(C2CC(c3ccc4c(c3)OCO4)=Nc3c(N)ncnc3N2)cc1 (stereo not given)	72.6%	119%	111%	89.4%	118%	101%	120%	94.4%	3.41% (active)	91.9%
COc1cccc(Nc2ccnc3[nH]c4ccc([N+](=O)[O-])cc4c23)c1	40.2%	31.6%	65.2%	44.4%	66.6%	45.2%	28.8%	43.5%	42%	48.7%
CC(C)(C)c1cc(C=Nc2cccc(C(F)(F)F)c2)c(O)c(C(C)(C)C)c1	102%	107%	98.8%	80.7%	84.8%	111%	90.4%	108%	62.5%	85.3%
CCCCn1sc(=O)n(Cc2ccc(CNC(=O)OCc3ccc4c(Cl)cc(Cl)c(O)c4n3)cc2)c1=O	85.6%	86.7%	57.6%	18.3%	78%	30.8%	54.6%	91%	32%	33.5%
O=C(O)CCCn1c(SCc2c(Cl)cccc2Cl)nc2ccsc2c1=O	31.3%	52.2%	53.3%	37.5%	48%	46.7%	30.6%	-1.92% (active)	19.6%	21.7%
COc1cc(Nc2ncccc2NC(=O)c2cn(Cc3cccc(Oc4ccccc4)c3)nn2)cc(OC)c1	95.7%	75%	84.2%	50.7%	100%	86.1%	83.9%	76.2%	84.5%	59.6%
O=C(N/N=C/c1ccc(Cl)cc1Cl)c1ccc2nc(-c3ccc(Cl)cc3)[nH]c2c1	38.9%	8.23% (active)	-36.9% (active)	21.6%	-4.33% (active)	-20.2% (active)	61.2%	56.2%	15.5%	4.45% (active)
COc1cccc(/C=C/C(=O)c2cc3c(N)c(C(=O)Nc4cccc(Cl)c4C)sc3nc2C)c1	-17.3% (active)	39.8%	-22.7% (active)	-43.4% (active)	-18% (active)	6.8% (active)	-47.4% (active)	-13.2% (active)	7.19% (active)	14.3%

From PubChem BioAssay (NCI)
